Data reported in PubChem BioAssay (NCATS).
Where “and” joins values, the source holds several entries; their conditions need not be identical. Equal entries are not always repeated. A number with no mark means an inactive call. Records with an inconclusive call do not appear. Calls of active or inactive are those of the source. Unless noted, calls follow the shape of the dose curve; as a rule, active = well fitted inhibition curve with a large enough effect; inconclusive = small, poorly fitted or top-dose-only effect; inactive = flat fitted curve, though single readings scatter.

Tests used:
[1] = Drug repurposing screens with cells derived from glioblastoma tumor samples (AID 1345199); conditions: GBM patient neurospheres viability, ATP luminescence, 48 h; also: nearly all actives have a fitted effect of over 40% in size; also: potency is read from the fitted curve at half-maximal effect; as to activity, negative = cell killing: % is scaled to controls: 0 for no effect and ±100 for the full control effect
In short: (§1)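 Primary testing used CD133+ neurospheres from four GBM patients, seven concentrations, 48 h exposure and ATP-based viability; confirmation added three slower-growing patient lines.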

astro = control astrocytes; assay: as above; conditions: viability, ATP luminescence, 48 h; series mostly up to 45.9 µM
In short: as §1

[2] = qHTS assay for small molecule activators of the human pregnane X receptor (PXR) signaling pathway (AID 720659; call rule not given here; also: 0% is about no effect); conditions: DPX-2 HepG2 CYP3A4-luciferase, 24 h; series mostly up to 92.3 µM
[3] = biological target: Nuclear receptor subfamily 1 group I member 2 (Rattus norvegicus) (UniProt Q9R1A7); assay: qHTS assay for small molecule activators of the rat pregnane X receptor (rPXR) signaling pathway (AID 651751; call rule not given here; also: 0% is about no effect); conditions: rPXR reporter cells, luciferase (One-Glo), 24 h
[4] = at 46.1 µM (top of the series), tumour line C
[5] = at 45.9 µM (top of the series), tumour line B
[6] = at 45.9 µM (top of the series), tumour line D
[7] = at 20 µM (top of the series), tumour line C
[8] = at 21.2 µM (top of the series), tumour line B
[9] = at 21.2 µM (top of the series), tumour line D
[10] = at 46 µM (top of the series), tumour line A

Nuclear receptor subfamily 1 group I member 2 (Rattus norvegicus), sequence (Q9R1A7 whole entry, looked up): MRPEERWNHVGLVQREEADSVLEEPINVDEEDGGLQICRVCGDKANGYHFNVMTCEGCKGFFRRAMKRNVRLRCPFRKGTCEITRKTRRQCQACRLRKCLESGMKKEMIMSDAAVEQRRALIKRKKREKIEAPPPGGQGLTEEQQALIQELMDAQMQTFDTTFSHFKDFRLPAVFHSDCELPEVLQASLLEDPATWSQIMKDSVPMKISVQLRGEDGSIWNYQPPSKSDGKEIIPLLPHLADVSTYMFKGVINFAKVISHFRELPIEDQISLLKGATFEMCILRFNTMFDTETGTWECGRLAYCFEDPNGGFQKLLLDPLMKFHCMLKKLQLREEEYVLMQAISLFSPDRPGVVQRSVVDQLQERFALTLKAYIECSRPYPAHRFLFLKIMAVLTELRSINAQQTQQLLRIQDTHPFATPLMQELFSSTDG

Which activity, negative = cell killing [1, 4] does the source give for CCCCC(CC)COC(=O)C(C#N)=C(c1ccccc1)c1ccccc1 (stereo not drawn) here?
Its activity, negative = cell killing is -18.1%.

And the Potency ([1]; tumour line A)?
Its Potency is 7.08 µM (active).

And the Potency ([1]; tumour line D)?
The Potency was 10 µM (active).

What about the Potency (astro) of the same compound?
The Potency was “inactive”.

With O=C(O)c1cn(-c2ccc(F)cc2)c2cc(N3CCNCC3)c(F)cc2c1=O as the compound, how does the activity, negative = cell killing [1, 5] read?
Its activity, negative = cell killing is -14.1%.

And the activity, negative = cell killing [1, 6]?
Its activity, negative = cell killing is -2.04%.

What about the activity, negative = cell killing [1, 4] of the same compound?
Its activity, negative = cell killing is 0.795%.

What about the Potency (astro) of the same compound?
Its Potency is “inactive”.

With CC(=O)NC[C@H]1CN(c2ccc(N3CCOCC3)c(F)c2)C(=O)O1 as the compound, how does the activity, negative = cell killing [1, 5] read?
The activity, negative = cell killing was -14.6%.

What about the activity, negative = cell killing [1, 6] of the same compound?
Its activity, negative = cell killing is -26.2%.

What about the activity, negative = cell killing [1, 4] of the same compound?
Its activity, negative = cell killing is 15.8%.

And the Potency (astro)?
The Potency was “inactive”.

Which activity, negative = cell killing [1, 7] does the source give for Cc1ccc(S(=O)(=O)NC(=O)NN2CC3CCCC3C2)cc1 (stereo not drawn) here?
The activity, negative = cell killing was -7.38%.

What about the activity, negative = cell killing [1, 8] of the same compound?
The activity, negative = cell killing was -4.46%.

And the activity, negative = cell killing [1, 9]?
Its activity, negative = cell killing is -18.4%.

What about the Potency (astro) of the same compound?
The Potency was “inactive”.

Which results are given for COc1c(O)cc2c(c1O)[C@@H]1O[C@H](CO)[C@@H](O)[C@H](O)[C@H]1OC2=O?
activity, negative = cell killing [1, 7]: -10.5%; activity, negative = cell killing [1, 8]: -10.4%; activity, negative = cell killing [1, 9]: -25.7%; Potency (astro): inactive

For CC(C)[N+]1(C)[C@@H]2CC[C@H]1CC(OC(=O)C(CO)c1ccccc1)C2 (stereo partly drawn), which activity, negative = cell killing [1, 5] is on record?
The activity, negative = cell killing was -10.3% and -8.73%.

And the activity, negative = cell killing [1, 6]?
The activity, negative = cell killing was -5.23% and -7.38%.

And the activity, negative = cell killing [1, 10]?
The activity, negative = cell killing was -16.8%.

And the activity, negative = cell killing [1, 4]?
Its activity, negative = cell killing is 14% and -28.4%.

What about the Potency (astro) of the same compound?
The Potency was “inactive”.

For CC(=O)Nc1ccc(O)cc1, which activity, negative = cell killing [1, 5] is on record?
The activity, negative = cell killing was -10.5%.

And the activity, negative = cell killing [1, 6]?
Its activity, negative = cell killing is -3.31%.

What about the activity, negative = cell killing [1, 10] of the same compound?
Its activity, negative = cell killing is -25.4%.

What about the activity, negative = cell killing [1, 4] of the same compound?
Its activity, negative = cell killing is -7.56%.

And the Potency (astro)?
Its Potency is “inactive”.

What about the outcome [2] of the same compound?
Its outcome is “inactive”.

For CNC[C@H](O)c1ccc(O)c(O)c1, which activity, negative = cell killing [1, 5] is on record?
The activity, negative = cell killing was -6.05%.

And the activity, negative = cell killing [1, 6]?
The activity, negative = cell killing was -9.08%.

What about the activity, negative = cell killing [1, 10] of the same compound?
The activity, negative = cell killing was -12.1%.

What about the activity, negative = cell killing [1, 4] of the same compound?
The activity, negative = cell killing was -9.48%.

What about the Potency (astro) of the same compound?
The Potency was “inactive”.

What about the max response [3] of the same compound?
The max response was 0.58%.

What about the outcome [2] of the same compound?
The outcome was “inactive”.
